The text below walks through data of PubChem BioAssay AID687014 (The Scripps Research Institute Molecular Screening Center, 2013).

SMILES strings stand for the structures. The whole screen tested about 370,000 compounds, of which about 6,800 (1.8%) were called active.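 Rule for the calls: active = activation above a cutoff set at the mean of all screened compounds plus 3 SD (cut at about 10% in these data); inactive = the rest.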 Many of the other results were omitted from the sample, so actives are more common in it than they were.

This assay deals with Nuclear hormone receptor DAF-12 (Heterodera glycines), GAL4 fusion. As to the kind of experiment: hgDAF-12 GAL4 fusion reporter activation – cell-based, luminescence, HEK293, UAS-luciferase, primary screen (AID 687014).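 Note: 0% = DMSO wells and 100% = sodium butyrate wells.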 Particulars: HEK293 GAL4-hgDAF12 UAS-luciferase reporter, agonist luminescence; at 6.8 µM; active compounds read high; normalized to butyrate control. In general terms: Reporter assays use an easily measured gene product as a stand-in for the process of interest.
As to `CC(C)(C)c1ccc(CSc2nnc(-c3cccs3)o2)cc1`, the activation was 5.74% (inactive).

Regarding `COc1cc(/C=C/C(=O)n2cnc3ccccc32)cc(OC)c1OC`, the activation is -6.48% (inactive).

In the case of `Nc1ncnc2c1ncn2[C@@H]1O[C@H](C(=O)N[C@@H](CCc2ccccc2)C(=O)N2CCCN(Cc3cccs3)CC2)[C@@H](O)[C@H]1O`, the activation was 1.83% (inactive).

Take `O=C(Nc1ccc(Cl)cn1)c1ccc2c(c1)OCCO2`: the activation is 18.1% (active).

As for `COc1cc(/C=C/C(=O)O)cc(S(=O)(=O)Nc2ccccc2SC)c1OC`, the activation is 1.71% (inactive).

Take `Cc1ccn(CC(=O)N2N=C(C(F)F)CC2(O)C(F)F)n1` (configuration not stated): the activation is 1.75% (inactive).

Take `COc1ccc(Nc2nc(-c3ccccc3)cs2)cc1`: the activation was 22.4% (active).

Turning to `Cc1ccccc1Nc1nc(-c2cccnc2)cs1`, the activation was 17.6% (active).

Turning to `COC(=O)C1=C(C)N(Cc2ccccc2C(F)(F)F)C(=NCc2ccc(OC)cc2)NC1c1cccc(C(F)(F)F)c1` (configuration not stated), the activation is -1.71% (inactive).

With `COc1cc(/C=C/C(=O)OCC(=O)NCCCc2ccccc2)ccc1O`, the activation was -1.55% (inactive).

For `O=C(Nc1ncccc1O)c1ccc(S(=O)(=O)N2CCCC2)cc1`, the activation was 26.2% (active).

On to `COc1ccc2c(c1)O/C(=C\c1ccccc1O)C2=O`, for which the activation is 13% (active).

As to `Cc1ccc(-c2nnc(SC(C)C#N)n2N)cc1` (configuration not stated), the activation is -2.55% (inactive).

Regarding `O=C(CCCCCN1C(=O)C2C3C=CC(C3)C2C1=O)Nc1ccccc1` (configuration not stated), the activation was 8.92% (inactive).

As for `COc1ccc(CN2C/C(=C/c3ccccc3)N3C(=O)C[C@@H](c4ccccc4)N=C23)c(OC)c1`, the activation is 1.14% (inactive).

Consider `Cc1ccc(SCCC(=O)NCc2ccccn2)cc1`, for which the activation is 0.65% (inactive).

In the case of `Cc1ccc2nc(-c3ccc(SCC(=O)Nc4cc(C)on4)nc3)[nH]c2c1`, the activation is 15.3% (active).

As to `COc1ccccc1Oc1ccc(N/C=C2/CCCC2=O)cc1`, the activation is 2.59% (inactive).

As for `Cc1noc(C)c1CCC(=O)N1CCCC(CO)(Cc2ccccc2)C1` (configuration not stated), the activation is 9.68% (inactive).

As to `Cn1cc[n+](C)c1COc1ccc(C=O)cc1`, the activation was 1% (inactive).

In the case of `CC(c1ccccn1)N(CCN(C)C)C(=S)Nc1ccccc1F` (configuration not stated), the activation was 0.46% (inactive).

For `CS(=O)(=O)N(CC(=O)NC1CCCC1)Cc1ccc(F)cc1`, the activation is -0.56% (inactive).

As to `COc1ccc(NCc2nnc(SCc3ccccc3)n2-c2ccc(OC)cc2)cc1`, the activation is 1.53% (inactive).

In the case of `O=C(CSc1nnc(COc2ccccc2)n1-c1ccc(Cl)cc1)Nc1ccc2c(c1)OCO2`, the activation is -1.26% (inactive).

`C=CCN1C(=O)[C@H](CC(=O)NCCCN2CCCC2=O)[C@@]2(C(=O)OCC)CCCC=C12`: the activation is -1.4% (inactive).

In the case of `Cc1ccccc1Nc1nc(N)nc(CSc2nnc3ccccn23)n1`, the activation was -2.26% (inactive).

For the compound `O=C(CP(=O)(c1ccccc1)c1ccccc1)N1CCOCC1`, the activation was 1.84% (inactive).

Consider `Cc1cccc(NC(=O)C[C@H]2CC[C@H]3[C@@H](COc4ccc(NC(=O)Nc5ccccc5)cc4C(=O)N3C)O2)c1`, for which the activation is -1.77% (inactive).

With `COc1ccccc1-c1cc(C(=O)N2CCCCC2)no1`, the activation was 11.7% (active).

Consider `O=C(Nc1ccc2ccccc2c1[N+](=O)[O-])c1ccccc1`, for which the activation was 15.2% (active).

Take `Cc1cccc(N(CC(=O)Nc2ccc(-c3nc4ccc(C)cc4s3)cc2)S(C)(=O)=O)c1`: the activation is 15% (active).

Take `O=C(NN1C(=O)C2C3C=CC(C4CC34)C2C1=O)c1ccc(Cl)cc1` (configuration not stated): the activation is 0.35% (inactive).

Consider `O=C(c1cc(COc2cccc(C(F)(F)F)c2)on1)N1CCSCC1`, for which the activation was -1.54% (inactive).

For the compound `CCOC(=O)C1CCN(C(=O)C(C)(C)NC(=O)Nc2ccccc2Cl)CC1`, the activation is 0.66% (inactive).

As to `O=C(c1c[nH]c2ccccc12)N1CCC(Oc2cccnc2)CC1`, the activation was 4.09% (inactive).

Consider `O=C(NCCS(=O)(=O)c1ccc(Br)cc1)c1ccccc1Cl`, for which the activation was 2.39% (inactive).

For `CC(=O)c1ccc(NC(=O)c2cc(-c3cccs3)on2)cc1`, the activation is 1.57% (inactive).

Turning to `Cc1ccc(-n2c(SCC(=O)Nc3cccc4ccccc34)nnc2-c2ccco2)cc1`, the activation was -1.7% (inactive).

Turning to `Cc1ccc(C(=O)NNC2=Nc3cc([N+](=O)[O-])ccc3OC2)cc1`, the activation is 4.07% (inactive).

In the case of `C/C(=N/NC(=O)c1ccn(C)n1)c1ccncc1`, the activation is 7.12% (inactive).

With `O=C(NC(=S)NC1CCCCC1)c1ccc(Cl)cc1`, the activation is 14.2% (active).

On to `COc1cccc(C(O)Cc2nc3ccccc3n2C)c1OC` (configuration not stated), for which the activation was 3.91% (inactive).

Regarding `CC(C)(C)c1csc(NC2=NS(=O)(=O)c3ccccc32)n1`, the activation is 19.4% (active).

Take `CNC(=O)C1CCN(S(=O)(=O)c2c(C)noc2/C=C/c2cccc(C)c2)CC1`: the activation was 1.09% (inactive).

Turning to `Cc1cc(C)nc(Nc2n[nH]c(-c3ccccc3N)n2)n1`, the activation is 12.2% (active).

As for `O=C(NNC(=O)c1ccc(Cl)cc1Cl)c1cccs1`, the activation was 18.7% (active).

Take `O=C(NCCc1c[nH]c2ccccc12)c1cc2ccccc2oc1=O`: the activation is 14.6% (active).

For the compound `O=C(NCCCN1CCOCC1)c1cc(-c2ccccc2F)no1`, the activation is 14.2% (active).

For the compound `Cc1ccc(-c2nc3ccccc3[nH]2)cc1N`, the activation was 12.8% (active).

Turning to `CC(C)c1ccc(Nc2nnc(SCC(=O)c3nnc(-c4ccccc4)o3)s2)cc1`, the activation was 17.7% (active).

With `Cc1ccc(CCNC(=O)c2ccc3nc4ccccc4c(=O)n3c2)cc1`, the activation was 3.9% (inactive).

On to `COc1ccc(CSc2nnc(-c3cccc(C)c3)n2C)cc1`, for which the activation is -0.32% (inactive).

Take `O=C(CSc1nc2ccccc2n1Cc1ccccc1Cl)N/N=C\c1c[nH]c2ccccc12`: the activation was 0.95% (inactive).

As to `O=C(CSc1nnc(-c2ccccc2)n1Cc1ccco1)Nc1ccccc1-c1ccccc1`, the activation was 0.11% (inactive).

Consider `C=CCn1c(SCC(N)=O)nnc1-c1ccccc1OC`, for which the activation is -1.84% (inactive).

Turning to `Cc1cccc(N2O[C@H]3C=CC2CCCC3)n1`, the activation was -0.73% (inactive).

On to `Cc1cc(C)c2nc(N3CCC(C(=O)NCCN4CCOCC4)CC3)sc2c1`, for which the activation is 1.84% (inactive).

`O=C(C1CCCN1S(=O)(=O)c1ccccc1)N1CCc2ccccc2C1` (configuration not stated): the activation was -1.43% (inactive).

For `Cc1cc(N2CCN(C(=O)OC(C)(C)C)C[C@H]2C)ccc1N1CCN(Cc2ccccc2)[C@H](C)C1`, the activation is -0.97% (inactive).

For `COc1ccc(N2CCN(CCNS(=O)(=O)c3ccc(Cl)s3)CC2)cc1`, the activation was 2.51% (inactive).

Regarding `Clc1ccc(Nc2ccc3ccccc3n2)cc1`, the activation was 19.3% (active).

For the compound `Fc1ccc(-c2ccc(CNCc3ccccn3)o2)cc1Cl`, the activation is -0.65% (inactive).

On to `COP(=O)(O)CNC(=O)OCc1ccccc1`, for which the activation was 2% (inactive).

As for `O=C(Nc1ccc2c(c1)OCO2)c1sc2cc(Cl)ccc2c1Cl`, the activation is -1.79% (inactive).

On to `CCN(C(=O)CSc1cccc[n+]1[O-])c1ccccc1`, for which the activation was -0.46% (inactive).

In the case of `CC(=O)Nc1ccc(NC(=O)CSc2nnnn2C2CCCCC2)cc1`, the activation was 0.66% (inactive).

On to `O=C(Cn1nnc(-c2ccccc2)n1)NC(=O)NC1CCCC1`, for which the activation is 4.87% (inactive).

Turning to `CC(=O)Oc1ccc(C)cc1N1C(=O)c2ccc(C(=O)O)cc2C1=O`, the activation is -2.04% (inactive).

Consider `O=C(CCc1c[nH]c2ccccc12)NCCOc1ccccc1`, for which the activation is 3.15% (inactive).

For `COCCCNC(=O)C[C@H]1C[C@@]2(C(=O)OC)C(=C[C@H](C(C)(C)C)O[C@@H]2C)N(Cc2ccc(Cl)cc2Cl)C1=O`, the activation is -0.78% (inactive).

On to `O=C(CSc1nnc2ccccn12)c1ccccc1`, for which the activation was 8.56% (inactive).

With `CCCNC(=O)C1CC(=O)N(c2ccc(OCC(=O)Nc3cccc(C)c3C)cc2)C1` (configuration not stated), the activation is 0.77% (inactive).

Regarding `COc1ccc2[nH]c(=O)c(CN(CC3CCCO3)C(=O)Nc3ccccc3)cc2c1` (configuration not stated), the activation was -1.35% (inactive).

As to `O=C(C1CCN(S(=O)(=O)c2ccccc2)CC1)N1CCN(C2CCCCC2)CC1`, the activation was -4.1% (inactive).

For `O=S(=O)(c1ccc(Br)cc1)c1nc(-c2ccccc2)oc1N1CCOCC1`, the activation is -0.08% (inactive).

Take `Fc1cnc(N2CCOCC2)nc1NCc1ccccc1`: the activation is -0.76% (inactive).

Take `CC(=O)Nc1ccc(N2C(=O)C3C4CC(=O)C(c5ccccc54)C3C2=O)cc1` (configuration not stated): the activation is -0.45% (inactive).

As to `Cc1ccc(Cc2c(-c3ccc(Cl)cc3)nc3c4ccccc4ccn23)cc1`, the activation is 4.25% (inactive).

Turning to `COC(=O)c1ccc(NC(=S)Nc2cccc(C)n2)cc1`, the activation is 1.63% (inactive).

On to `CC(C)[C@H]1COCCS(=O)(=O)N1Cc1ccccc1-c1cccc2c1sc1ccccc12`, for which the activation is 2.06% (inactive).

For `CN1[C@H](Cc2ccccc2)COc2cccc(N3CCSCC3)c2S1(=O)=O`, the activation was 4.83% (inactive).

For the compound `CC(C)Cc1cc(C(=O)NCCc2ccccc2)no1`, the activation is 13% (active).

For `COc1cccc(C(=O)Nc2nnc(S(=O)(=O)N3CCOCC3)s2)c1`, the activation is 3.2% (inactive).

For `COC(=O)[C@]12C[C@H](CC(=O)N3CCN(C(=O)C4CC4)CC3)C(=O)N(Cc3ccc4c(c3)OCO4)C1=C[C@H](C(C)(C)C)O[C@@H]2C`, the activation is 0.51% (inactive).

Turning to `O=C(OCc1nnc(-c2ccccc2)o1)c1ccc2c(c1)C(=O)N(CCc1ccccc1)C2=O`, the activation was -0.76% (inactive).

`COc1ccc(C2=CN(Cc3ccccc3)C(c3ccc(OC)cc3)CC2=O)cc1` (configuration not stated): the activation is 1.21% (inactive).

As for `Cc1ccc(OCc2nnc(SC/C=C/c3ccccc3)n2Cc2ccco2)cc1`, the activation is -2.63% (inactive).

For `CCOc1ccccc1C(=O)N1CCC[C@@H]1C(=O)N1CCC[C@H]1C(=O)NCc1ccccc1`, the activation was -0.69% (inactive).

Consider `O=C(NCCc1csc(-c2ccccc2)n1)c1ccccc1F`, for which the activation was -3.44% (inactive).

As for `Nc1nc2c(ncn2[C@@H]2O[C@H](C(=O)N[C@H](Cc3ccccc3)C(=O)NCC3CCCCC3)[C@@H](O)[C@H]2O)c(=O)[nH]1`, the activation was -0.41% (inactive).

In the case of `Cc1ccccc1CN1CCCCC(NC(=O)Nc2ccccc2F)C1=O` (configuration not stated), the activation is -3.67% (inactive).

With `O=C(Nc1ccc2ccccc2c1)Nc1ccc2snnc2c1`, the activation was 1.18% (inactive).
